Among the data in ChEMBL document CHEMBL3433997, “St. Jude Leishmania screening dataset” (2016) are inhibition values, retold here.

By inhibition is commonly meant the drop in the measured response relative to a control, in per cent.

Common to all, as to type: functional
The target in assay [1] is Solute carrier family 2, facilitated glucose transporter member 1 (Homo sapiens) (UniProt P11166). Description: ST_JUDE_LEISH: Cytotoxicity at 2uM final concentration against transgenic Leishmania Mexicana promastigotes LmGLUT1 that are glucose transport deficient and complemented with the human glucose transporter GLUT1. Activity is measured by DNA content using SYBR green in vitro.

Assay [2] addresses Hexose transporter 1 (Plasmodium falciparum) (UniProt O97467). Description: ST_JUDE_LEISH: Cytotoxicity at 2uM final concentration against transgenic Leishmania Mexicana promastigotes LmPfHT that are glucose transport deficient and complemented with the Plasmodium falciparum hexose transporter. Activity is measured by DNA content using SYBR green in vitro.
In assay [3] the target is Glucose transporter (Leishmania mexicana) (UniProt O61059). Description: ST_JUDE_LEISH: Cytotoxicity at 2uM final concentration against transgenic Leishmania Mexicana promastigotes LmGT2 that are glucose transport deficient and complemented with the L. Mexicana glucose transporter 2. Activity is measured by DNA content using SYBR green in vitro.

Molecules are shown by their SMILES.

Solute carrier family 2, facilitated glucose transporter member 1 (Homo sapiens), sequence (P11166 whole entry): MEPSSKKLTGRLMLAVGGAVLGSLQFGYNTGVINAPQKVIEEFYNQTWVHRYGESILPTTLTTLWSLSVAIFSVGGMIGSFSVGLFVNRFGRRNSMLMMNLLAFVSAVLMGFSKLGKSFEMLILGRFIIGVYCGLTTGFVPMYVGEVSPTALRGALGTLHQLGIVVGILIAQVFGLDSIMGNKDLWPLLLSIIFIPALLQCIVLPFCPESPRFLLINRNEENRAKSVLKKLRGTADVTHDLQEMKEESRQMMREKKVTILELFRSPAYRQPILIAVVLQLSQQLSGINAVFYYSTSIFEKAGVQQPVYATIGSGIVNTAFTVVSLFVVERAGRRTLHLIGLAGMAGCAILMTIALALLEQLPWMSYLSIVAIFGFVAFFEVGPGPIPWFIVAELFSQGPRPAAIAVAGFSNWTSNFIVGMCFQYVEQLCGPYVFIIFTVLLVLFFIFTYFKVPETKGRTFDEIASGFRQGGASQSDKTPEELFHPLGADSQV

For `Cn1cncc1C(=O)Nc1cccc(-c2ccc(-c3nc4ccccc4[nH]3)cc2)c1`, the results for the inhibition in assay [1], in assay [2] and in assay [3] were -2.56%, -2.33% and -0.9%, respectively.
Turning to `CC1=C(C(=O)OCCOCc2ccccc2)C(c2ccccc2C(F)(F)F)C(C(=O)OCCOCc2ccccc2)=C(C)N1`, the values for the inhibition in assay [1], in assay [2] and in assay [3] were -0.46%, -0.98% and -2.95%, respectively.
For the compound `O=C(NC1CCN(Cc2ccccc2)CC1)c1ccc2c(=O)n(Cc3ccc(Cl)cc3)c(=S)[nH]c2c1`, the inhibition in assay [1] is 0.69%; in assay [2], -0.17%; in assay [3], 1.31%.
Taken in the same sequence, the figures for `N#CCc1ccc(Nc2nccc(Nc3ccc(Oc4ccccc4)cc3)n2)cc1` were 13.8%, 6.97% and 1.09%.
Take `CCOC(=O)c1nc(-c2cc(Cl)nc(Cl)c2)[nH]c1NC(=S)NCc1ccc(NS(C)(=O)=O)cc1`: the inhibition in assay [1] was -2.02%; in assay [2], -1.98%; in assay [3], -1.67%.
As to `COc1cccc(Cc2c(C)nc3nc(N)nc(N)c3c2C)c1`, the inhibition in assay [1] was -0.08%; in assay [2], 1.04%; in assay [3], -0.24%.
As for `c1cncc(Oc2ccc(Nc3ccnc4cc(-c5cccc(CN6CCOCC6)c5)ccc34)cc2)c1`, the inhibition in assay [1] is -1.93%; in assay [2], -1.33%; in assay [3] it was -1.76%.
As to `FC(F)(F)c1cccnc1N1CCC(Nc2nc3cc(Cl)ccc3[nH]2)CC1`, the values for the inhibition in assay [1], in assay [2] and in assay [3] were 5.58%, 1.96% and 3.47%, respectively.
As to `O=C(COc1ccccc1)NC1CCN(c2ccnc3cc(Cl)ccc23)C1` (stereo not drawn), the inhibition in assay [1] worked out at 0.14%; in assay [2], 1%; in assay [3] it was 1.75%.
`CC(CCON1C(N)=NC(N)=NC1(C)C)c1ccc(Cl)cc1` (stereo not drawn): the figures for the inhibition in assay [1], in assay [2] and in assay [3] were 21.4%, 29.5% and 21%, respectively.
In the case of `CCN(CC)C(=O)C1CCCN(c2cc(C)nc(Nc3ccc(Cl)cc3)n2)C1` (stereo not drawn), the inhibition stood at 0.86% in assay [1], 1.03% in assay [2] and 0.51% in assay [3].
On to `O=C(Nc1cccc(-c2ccc(CN3CCCC3)cc2)c1)c1cccc(F)c1`, for which the figures for the inhibition in assay [1], in assay [2] and in assay [3] were -0.49%, 1.18% and 0.62%, respectively.
For the compound `O=C(NCCCCCN1CCC(c2c[nH]c3ccccc23)C1)Nc1ccc(Cl)c(Cl)c1` (stereo not drawn), the inhibition in assay [1] was 3.7%; in assay [2], 3.21%; in assay [3], 2.22%.
`O=C(/C=C/c1ccccc1Cl)NC1CCC(CN2CCC(c3c[nH]c4ccncc34)CC2)CC1` (stereo not drawn): the inhibition in assay [1] is -0.19%; in assay [2] it was 0.35%; in assay [3] it was 1.34%.
For the compound `FC(F)(F)c1ccc2[nH]c(-c3ccc(-c4ccc(CNCc5cnn(-c6ccccc6)n5)cc4)cc3)nc2c1`, the inhibition came to 2.68% in assay [1], 0.52% in assay [2] and 0.17% in assay [3].
`CCCN(CC1CC1)c1ncc(-c2cccc(CNCc3ccccc3O)c2)cn1`: the results for the inhibition in assay [1], in assay [2] and in assay [3] were -1.8%, -2.3% and -1.63%, respectively.
As to `O=C(Nc1ccc(-c2cncc(NCCCN3CCCC3)c2)cc1)c1ccccc1`, the inhibition in assay [1] is 1.36%; in assay [2], 1.48%; in assay [3], 1.55%.
As for `COc1cccc(NC(=O)N2CCOC(CCN3CCC4(CCc5ccccc54)CC3)(c3ccc(Cl)c(Cl)c3)C2)c1` (stereo not drawn), the results for the inhibition in assay [1], in assay [2] and in assay [3] were 7.21%, 8% and 1.65%, respectively.
Regarding `CS(=O)(=O)c1ccc2nc(NC(=O)c3csnn3)sc2c1`, the inhibition came to 3.22% in assay [1], 3.89% in assay [2] and 4.47% in assay [3].
Regarding `CO/C(=C\C=C\c1cc2cc(Cl)c(Cl)cc2[nH]1)C(=O)NCCCN1CCCC[C@H]1C`, the inhibition in assay [1] is 3.27%; in assay [2], 2.98%; in assay [3], 1.43%.
Take `CN1CCN(c2ccnc3ccc(NC(=O)Nc4ccc(Br)cc4)cc23)CC1`: the inhibition is -0.59% in assay [1], 0.3% in assay [2] and 0.32% in assay [3].
For the compound `COc1ccc2cc(C(=O)NC3CCC(CCN4CCc5cc(C#N)ccc5C4)CC3)[nH]c2c1` (stereo not drawn), the inhibition in assay [1] is 3.48%; in assay [2], 0.58%; in assay [3], 3.6%.
Take `Cc1onc(-c2c(F)cccc2Cl)c1C(=O)Nc1ccccc1I`: the inhibition in assay [1] amounted to 2.35%; in assay [2], 2.24%; in assay [3], 2.12%.
As for `CC(C)C[C@@H](NC(=O)NC1CCC(CCN2C3CCC2CC(OC(=O)C(CO)c2ccccc2)C3)CC1)C(O)(c1ccccc1)c1ccccc1` (stereo partly drawn), the results for the inhibition in assay [1], in assay [2] and in assay [3] were 3.28%, 2.19% and 0.94%, respectively.
For `CS(=O)(=O)c1ccc(CCNCc2ccc(-c3ccc(CN(C(=O)C4CC(=O)c5ccccc54)C4CCN(Cc5ccccc5)CC4)cc3)nc2)cc1` (stereo not drawn), the values for the inhibition in assay [1], in assay [2] and in assay [3] were 1.6%, 1.34% and 2.34%, respectively.
Taken in the same sequence, the figures for `CCOc1ccc(-c2nonc2NC(=O)c2ccc(F)cc2)cc1OCC` were -2.77%, 2% and 1.5%.
The like results for `CCOc1ccc2c(=NN=Cc3cccc(OC)c3)cc(C)[nH]c2c1` were, in that order, -0.74%, -0.19% and -0.12%.
For `C=CCc1cc(Cc2cnc(N)nc2N)cc(CCC)c1O`, the inhibition was -0.63% in assay [1], -0.27% in assay [2] and -0.78% in assay [3].
Consider `Cc1ccc(CCNCC(O)c2cccc(C(F)(F)F)c2)cc1` (stereo not drawn), for which the inhibition in assay [1] was 0.25%; in assay [2] it was 1.08%; in assay [3], 1.78%.
Take `O=C(c1ccc([N+](=O)[O-])o1)N1CCN(c2ccccc2)CC1`: the inhibition in assay [1] came to 3.6%; in assay [2], 1.95%; in assay [3] it was 1.09%.
The like results for `Nc1c2c(nc3ccc(NC(=O)Cc4ccccc4)cc13)CCCC2` were, in that order, 4.09%, 5.7% and 6.71%.
On to `COc1ccc(CNCCc2cccs2)cc1-c1cccc(S(=O)(=O)NCCN2CCCC2)c1`, for which the inhibition in assay [1] is 2.17%; in assay [2], 2.94%; in assay [3], 0.9%.
Turning to `O=C(Nc1ccc(OC2CCN(Cc3ccc(F)cc3)CC2)c(Cl)c1)c1ccccc1`, the inhibition in assay [1] was -3.58%; in assay [2], 0.82%; in assay [3] it was 6.06%.
Turning to `Cc1cc(NC(=O)Nc2ccc(Cl)cc2F)c2ccccc2n1`, the inhibition amounted to 3.45% in assay [1], 4.56% in assay [2] and 1.56% in assay [3].
The like results for `CCn1c(Sc2ccc(C#N)c([N+](=O)[O-])c2)nnc1-c1cccc(Cl)c1` were, in that order, 16.9%, 14.9% and 11.8%.
The like results for `O=C(N[C@@H](CC1CCCCC1)C(=O)NCc1cccc(C(F)(F)F)c1)c1ccc(O)c(-c2ccc(Cl)c(Cl)c2)c1` were, in that order, 1.91%, 1.58% and 1.16%.
